Shown is part of a subset that was picked to be rich in hits.
ERK EGF block – EGF-driven ERK pathway inhibition; 130,000 compounds, 0.41% hits; HEK293-V1b, EGF-stimulated phospho-ERK AlphaScreen; Potency, µM (top dose mostly 11.5 µM), for inactives: at the highest dose activity change, negative = inhibition, actives largely listed as inhibitors; active means well fitted inhibition curve with a large enough effect;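 further: plate controls were stimulated vehicle wells for no effect and unstimulated vehicle basal for full effect; nearly all actives have a fitted effect of over 55% in size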
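In this qHTS, HEK293 cells with stable type-1 vasopressin (V1b) receptor were exposed to compound at 37C for 30 min, stimulated 5 min with EGF at 25 nM, lysed, and probed for phospho-ERK by AlphaScreen.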
Starred values were filed as active, the others as inactive; [ ] = dose if it differs, or a comment. Potency means the concentration at half of the fitted maximal effect.

SMILES	ERK EGF block
CC(=O)C1=C(O)C=C2Oc3c(C(C)=O)c(O)c(C)c(O)c3C2(C)C1=O (stereo not drawn)	2%
O=C(c1cc(COc2ccc3ncccc3c2)on1)N1CCCCCC1	-2%
O=C(Nc1ccc(OC(F)(F)F)cc1)N1CCN(c2ccnc3cc(Cl)ccc23)CC1	-2%[57.5 µM]
COC(=O)N[C@H](C[N+](=O)[O-])c1cccc(C)c1	-1%
Cc1c(C(=O)NN2CCCCC2)nn(-c2ccc(Cl)cc2Cl)c1-c1ccc(I)cc1	-6%
O=Nc1c(-c2c(O)[nH]c3cc(Br)ccc23)[nH]c2ccccc12	28µM*
N#C/C(=C\c1ccc(-c2ccccc2)cc1)c1nc(-c2ccco2)cs1	6%
CC(C)C(=O)NC(=S)Nc1ccc(CN2CCOCC2)cc1	-7%
COc1ccc2nc(N=NC3=C(O)CC(C)(C)CC3=O)sc2c1	1%
Cc1[nH]n(-c2ccc([N+](=O)[O-])cc2)c(=O)c1/C=N/N1CCOCC1	8%
COc1ccc(N2C(=O)/C(=C3/C=CC=CN3C)SC2=S)cc1	-2%
CSc1ccc(CN2CCCC(CNC(=O)c3ccc(F)cc3)C2)cc1 (stereo not drawn)	-11%
O=C(O)c1ccc(C(=O)C(=O)c2ccccc2)cc1	0%[57.5 µM]
O=C(Nc1ccccc1)NN1CC(=O)N(c2ccc(Cl)cc2)CC1=O	-24%[57.5 µM]
CCCCCCN1C=CC=C/C1=C/C=C(C#N)C#N	10%
CCOc1ccccc1Nc1nnc(SC(C)C(=O)Nc2nc(-c3ccccc3)cs2)s1 (stereo not drawn)	2%
Cc1cccn2c1nc(=S)n2C(=O)c1ccco1	-2%
CCCCCn1c(=N)n(CC(O)COc2ccccc2OC)c2ccccc21 (stereo not drawn)	0%
O=C(O)CCC(=O)OC[C@@H](NC(=O)C(Cl)Cl)C(O)c1ccc([N+](=O)[O-])cc1 (stereo partly drawn)	11%
O=C(Nc1ccc(N2CCOCC2)nc1)c1cccs1	6%
CN1CCN(C2=C(NS(=O)(=O)c3cccs3)C(=O)c3ccccc3C2=O)CC1	-8%[57.5 µM]
Cc1cc(N)c2ccccc2[n+]1CCCCCCCCCCCCCC[n+]1c(C)cc(N)c2ccccc21	28µM*
COc1ccc(NC2=C(c3ccc(OC)cc3)C(=O)c3ccccc32)cc1	3%
CN(C1=C(N2CCOCC2)C(=O)c2ccccc2C1=O)c1ccccc1	11µM*
O=C(O)/C=C1\CCCc2ccccc2[C@H]1O	1%
SMILES	ERK EGF block
FC(F)(F)c1ccccc1-n1ccnc1	4%
C=CC(C)(O)CC1[C@@]2(C)CCCC(C)(C)C2CC[C@]1(C)O (stereo partly drawn)	-10%
O=C(O)c1ccc(N/N=C/c2ccc3c(c2)OCO3)cc1	3%
Cc1ccc(NC(=O)/C=C/c2ccc3c(c2)OCO3)cc1S(=O)(=O)N1CCOCC1	28µM*
COc1cc(C(CCN2CCCCC2)c2c(OC)cc(OC)c3c(C)cc(=O)oc23)cc(OC)c1OC (stereo not drawn)	-5%[57.5 µM]
O=S(=O)(Nc1ncnc2sc3c(c12)CCC3)c1cc(F)ccc1F	-12%[57.5 µM]
NC(=O)c1nc(-c2ccco2)nc2c1[nH]c(=O)n2-c1ccc(Cl)c(Cl)c1	-1%[57.5 µM]
COc1ccccc1NS(=O)(=O)c1cccc(NC(=O)Nc2ccc(Cl)cc2)c1	28µM*
COc1ccc(/C=C2\SC(=O)N(CC(=O)NNC(=O)c3ccccc3O)C2=O)cc1OC	13µM*
Cc1cc(C(=O)CSc2nncs2)c(C)n1Cc1ccco1	14%
C=CS(=O)(=O)c1ccc(Oc2ccc(S(=O)(=O)C=C)cc2)cc1	13µM*
C/C(=N\Nc1ccc(S(=O)(=O)Nc2ccccc2)cc1[N+](=O)[O-])c1ccncc1	-4%
COCCN1C(=O)N[C@@H](CCc2ccccc2)C(C(=O)OC)=C1C	-8%
O=C(N/N=C/c1ccco1)c1ccccc1OCc1ccc(Br)cc1	0%
O=C(CCCCl)NC(=S)Nc1ccc(CN2CCOCC2)cc1	7%[57.5 µM]
CN(C)c1ccc(/C=C/C(=O)c2cc(Cl)ccc2O)cc1	14µM*
O=c1cc(O)c2ccc(O)cc2o1	-9%[57.5 µM]
COC(=O)[C@@]1(Cc2ccc(F)cc2)[C@H]2c3cc(C(=O)N(C)C)n(Cc4ccccc4)c3C[C@H]2CN1C(=O)c1ccccc1	-1%
Cc1cc(N2C(=O)C3CCC(c4ccccc4)CC3C2=O)no1 (stereo not drawn)	-6%
CC1(C)COC(c2coc3ccccc3c2=O)OC1	1%
NC(=O)c1ccc(N2CCN(S(=O)(=O)c3ccccc3)CC2)c([N+](=O)[O-])c1	-2%
O=[N+]([O-])c1cc(S(=O)(=O)N2CCCC2)ccc1NN=C1CCCCC1	-2%
Nc1nc2c(c(=O)[nH]1)N=C(CNc1ccc(C(=O)NC(CCC(=O)O)C(=O)O)cc1)CN2 (stereo not drawn)	6%
CN(C)c1ccc(C(=O)Nc2nc3c(s2)CCCC3)cc1	22µM*
COc1ccc(NC(=O)N2CCC3(CC2)CCN(C(=O)c2cccc(F)c2)CC3)cc1	1%
SMILES	ERK EGF block
COc1ccc(C(=O)/C=C/Nc2ccc([N+](=O)[O-])cc2)cc1	1%
CCCN1C(=O)/C(=C/c2ccc(OCC(=O)OCC)cc2)NC1=S	32µM*
COc1ccccc1CN1CCC2(CC1)CCN(C(=O)c1c(C)noc1C)CC2	-4%
COC(=O)c1ccc(C(NC(=O)OCc2ccccc2)/C(=C/[C@@H](C)C(=O)NCCF)c2cccnc2)cc1 (stereo partly drawn)	-6%
CCN1C(c2ccccc2)=C(c2ccccc2)S/C1=C/C=C1\SC(=S)N(C)C1=O	3.2µM*
CCOc1ccc(NC(C)=O)cc1	-17%
Cc1cccc(N2CCN(C(=S)c3ccccc3)CC2)c1	2%[57.5 µM]
O=[N+]([O-])c1cccc2c[nH]nc12	-3%
Cn1c(=O)c2c(Nc3ccc(F)cc3)cc(=O)n(-c3ccccc3)c2n(C)c1=O	2%[57.5 µM]
O=C1C(Cl)=C(NCCN2CCCCC2)C(=O)c2ccccc21	5%
CC1=C(C)CC(C(=O)Nc2ccc3c(c2)OCO3)C(C(=O)O)C1 (stereo not drawn)	1%
CCCCC/C=C\C/C=C\C/C=C\C=C\C(=O)CCCC(=O)O	-10%
